Assay [1] concerns the target Estrogen receptor (Homo sapiens) (UniProt P03372). Nature of the assay: qHTS assay for small molecule agonists of estrogen receptor alpha signaling (AID 588514; calls by dose curve;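 note: 0% = vehicle only and 100% = reference agonist; nearly all actives have a fitted effect of over 70% in size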). The gist of the method:
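Cells were plated at 5000/well, incubated 4 hrs at 37 C, dosed with compound titration series, incubated 18 hrs at 37 C, loaded with CCF4 dye for 2 hrs at RT, then fluorescence was read.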
On the technique in general: Quantitative high-throughput screening tests each substance at several concentrations.

The target of assay [2] is Retinoic acid receptor RXR-alpha (Homo sapiens) (UniProt P19793). Nature of the assay: qHTS assay for small molecule antagonists of retinoid X receptor alpha signaling (AID 588546; active = well fitted inhibition curve with a large enough effect in the signal ratio, with a control signal flat, not every such curve was filed as active; the % refers to the signal ratio;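 note: cells stimulated with 9-cis-retinoic acid as agonist; % is set by controls: 0 for no effect and ±100 for the full control effect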). To be noted: HEK293T RXRa-UAS-bla, beta-lactamase ratio, antagonist mode. In short, it runs like this:
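Beta-lactamase reporter inhibition, read as CCF4 fluorescence ratio (ex 405, em 460/530 nm) after 2 h at RT. HEK293T UAS-bla cells, 2500/well, were stimulated with 9-cis-RA at 500 or 100 nM final alongside test compound for 18 h at 37 C.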

In another assay the test system is AS120. In words: qHTS profiling for inhibitors of Plasmodium falciparum proliferation (AID 504749). Note: nearly all actives have a fitted effect of over 60% in size. Note: potency is the fitted concentration of half-maximal effect. To be noted: P. falciparum in erythrocytes, SYBR Green DNA, 72 h; series mostly up to 28.7 µM. The gist of the method: (§1)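 Parasite proliferation within erythrocytes, 72 h exposure. Endpoint: SYBR Green I fluorescence after overnight lysis at room temperature. Controls: 0.29 uM artemisinin, DMSO.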

The test system of another assay is ATS189. Described as above. To be noted: P. falciparum in erythrocytes, SYBR Green DNA, 72 h; series mostly up to 28.7 µM. In short, it runs like this:
as §1

A further assay concerns ATS95. The assay is described as above. To be noted: P. falciparum in erythrocytes, SYBR Green DNA, 72 h; series mostly up to 28.7 µM. In short, it runs like this:
as §1

A further assay concerns CP238. Described as above. To be noted: P. falciparum in erythrocytes, SYBR Green DNA, 72 h; series mostly up to 28.7 µM. In short, it runs like this:
as §1

In another assay the test system is CP247. Described as above. To be noted: P. falciparum in erythrocytes, SYBR Green DNA, 72 h; series mostly up to 28.7 µM. The gist of the method:
as §1

In another assay the test system is CP262. The assay is described as above. To be noted: P. falciparum in erythrocytes, SYBR Green DNA, 72 h; series mostly up to 28.7 µM. The gist of the method:
as §1

The test system of a further assay is CP265. The assay is described as above. To be noted: P. falciparum in erythrocytes, SYBR Green DNA, 72 h; series mostly up to 28.7 µM. In short, it runs like this: as §1
Another assay deals with CP286. The description is as above. To be noted: P. falciparum in erythrocytes, SYBR Green DNA, 72 h; series mostly up to 28.7 µM. The gist of the method:
as §1

The next assay relates to CP335. Described as above. To be noted: P. falciparum in erythrocytes, SYBR Green DNA, 72 h; series mostly up to 28.7 µM. In short, it runs like this:
as §1

The subject of a further assay is DIV30. Described as above. To be noted: P. falciparum in erythrocytes, SYBR Green DNA, 72 h; series mostly up to 28.7 µM. The gist of the method:
as §1

For another assay, the system named is GB4. The description is as above. To be noted: P. falciparum in erythrocytes, SYBR Green DNA, 72 h; series mostly up to 28.7 µM. The gist of the method: as §1
In a further assay the test system is HB3. Described as above. To be noted: P. falciparum in erythrocytes, SYBR Green DNA, 72 h; series mostly up to 28.7 µM. In short, it runs like this: as §1
The test system of a further assay is PAD. The description is as above. To be noted: P. falciparum in erythrocytes, SYBR Green DNA, 72 h; series mostly up to 28.7 µM. In short, it runs like this:
as §1

The subject of a further assay is PC49. The description is as above. To be noted: P. falciparum in erythrocytes, SYBR Green DNA, 72 h; series mostly up to 28.7 µM. The gist of the method:
as §1

The test system of another assay is TAB113. Described as above. To be noted: P. falciparum in erythrocytes, SYBR Green DNA, 72 h; series mostly up to 28.7 µM. The gist of the method: as §1
The subject of the next assay is W2. The description is as above. To be noted: P. falciparum in erythrocytes, SYBR Green DNA, 72 h; series mostly up to 28.7 µM. The gist of the method: as §1
Assay [3] concerns the target Cytochrome P450 2C9 (Homo sapiens) (UniProt P11712). In words: qHTS for inhibitors of CYP2C9 against the NCATS DSHEA and TCM libraries (AID 1919973).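 Note: luminogenic pro-luciferin CYP2C9 substrate turned into luciferin with NADPH regeneration; % is set by controls: 0 for no effect and ±100 for the full control effect.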 In short, it runs like this:
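Read-out is luminescence after P450-Glo detection (30 min, RT). Before that: 15 min compound–enzyme preincubation, then 30-45 min reaction with 1x NADPH regeneration solution, substrate concentration isoform-specific.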

In assay [4] the target is Cytochrome P450 1A2 (Homo sapiens) (UniProt P05177). Nature of the assay: qHTS for inhibitors of CYPIA2 against the NCATS DSHEA and TCM libraries (AID 1919976).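 Note: light from luciferin formed by CYP1A2 from a pro-luciferin substrate; % is set by controls: 0 for no effect and ±100 for the full control effect.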 In short, it runs like this: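 CYP1A2 + luciferin substrate, 100 mM KPO4-type buffer; cmpd 15 min RT; 1x NADPH regen, 30-45 min RT dark; detection reagent 30 min RT; luminescence. Minus-enzyme wells as background; furafylline intraplate control.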

Inconclusive results are not listed. Unmarked numbers belong to inactive results. Active and inactive are the calls of the source. Unless noted, calls come from the whole dose curve; as a rule, active = well fitted curve in the direction sought with a large enough effect; inconclusive = small, poorly fitted or top-dose-only effect, or another doubt; inactive = no such curve, though single readings can be large; an effect the other way counts as inactive or inconclusive.

Chain of Cytochrome P450 1A2 (Homo sapiens) (P05177 whole entry, looked up): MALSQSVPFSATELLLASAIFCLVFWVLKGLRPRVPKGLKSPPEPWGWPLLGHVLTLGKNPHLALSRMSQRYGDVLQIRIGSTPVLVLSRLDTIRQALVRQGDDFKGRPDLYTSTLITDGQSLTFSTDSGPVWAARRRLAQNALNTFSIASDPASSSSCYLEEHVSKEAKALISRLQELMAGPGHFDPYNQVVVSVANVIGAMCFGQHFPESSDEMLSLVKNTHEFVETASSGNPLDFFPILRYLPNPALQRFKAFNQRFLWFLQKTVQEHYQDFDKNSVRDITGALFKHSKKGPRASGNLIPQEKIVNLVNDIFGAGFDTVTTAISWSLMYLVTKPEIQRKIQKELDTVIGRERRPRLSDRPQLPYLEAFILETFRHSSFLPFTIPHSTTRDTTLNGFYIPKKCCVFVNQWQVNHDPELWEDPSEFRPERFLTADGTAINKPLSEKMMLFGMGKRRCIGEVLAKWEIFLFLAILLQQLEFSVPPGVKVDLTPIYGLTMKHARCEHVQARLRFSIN
Chain of Cytochrome P450 2C9 (Homo sapiens) (P11712 whole entry, looked up, canonical isoform): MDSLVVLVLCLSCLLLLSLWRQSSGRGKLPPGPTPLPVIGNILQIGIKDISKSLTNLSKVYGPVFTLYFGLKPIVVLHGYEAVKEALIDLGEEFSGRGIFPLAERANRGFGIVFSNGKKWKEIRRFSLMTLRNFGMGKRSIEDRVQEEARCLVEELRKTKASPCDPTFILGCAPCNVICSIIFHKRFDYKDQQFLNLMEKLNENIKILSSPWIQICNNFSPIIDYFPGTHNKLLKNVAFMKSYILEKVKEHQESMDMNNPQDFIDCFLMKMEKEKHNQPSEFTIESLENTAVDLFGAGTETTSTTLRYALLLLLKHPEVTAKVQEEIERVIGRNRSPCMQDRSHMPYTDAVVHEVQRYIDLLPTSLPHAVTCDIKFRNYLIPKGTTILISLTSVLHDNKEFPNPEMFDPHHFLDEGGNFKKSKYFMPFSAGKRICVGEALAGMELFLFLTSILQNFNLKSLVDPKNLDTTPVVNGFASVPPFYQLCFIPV
Chain of Estrogen receptor (Homo sapiens) (P03372 whole entry, looked up): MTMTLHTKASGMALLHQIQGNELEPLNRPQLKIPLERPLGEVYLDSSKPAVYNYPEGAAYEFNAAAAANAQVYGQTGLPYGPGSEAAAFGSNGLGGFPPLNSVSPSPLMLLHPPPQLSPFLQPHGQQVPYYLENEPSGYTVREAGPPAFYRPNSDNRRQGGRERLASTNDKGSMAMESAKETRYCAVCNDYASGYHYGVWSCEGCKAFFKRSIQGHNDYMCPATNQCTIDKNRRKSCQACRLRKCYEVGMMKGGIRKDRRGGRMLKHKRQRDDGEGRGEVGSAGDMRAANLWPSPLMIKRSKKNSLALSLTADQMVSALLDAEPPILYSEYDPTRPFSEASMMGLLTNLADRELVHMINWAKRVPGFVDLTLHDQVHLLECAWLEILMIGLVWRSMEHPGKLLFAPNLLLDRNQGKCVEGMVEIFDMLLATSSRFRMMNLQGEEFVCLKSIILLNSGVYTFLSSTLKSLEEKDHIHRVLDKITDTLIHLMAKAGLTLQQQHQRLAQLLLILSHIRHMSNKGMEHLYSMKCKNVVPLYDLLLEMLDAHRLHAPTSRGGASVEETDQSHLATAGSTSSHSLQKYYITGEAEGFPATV
Chain of Retinoic acid receptor RXR-alpha (Homo sapiens) (P19793 whole entry, looked up): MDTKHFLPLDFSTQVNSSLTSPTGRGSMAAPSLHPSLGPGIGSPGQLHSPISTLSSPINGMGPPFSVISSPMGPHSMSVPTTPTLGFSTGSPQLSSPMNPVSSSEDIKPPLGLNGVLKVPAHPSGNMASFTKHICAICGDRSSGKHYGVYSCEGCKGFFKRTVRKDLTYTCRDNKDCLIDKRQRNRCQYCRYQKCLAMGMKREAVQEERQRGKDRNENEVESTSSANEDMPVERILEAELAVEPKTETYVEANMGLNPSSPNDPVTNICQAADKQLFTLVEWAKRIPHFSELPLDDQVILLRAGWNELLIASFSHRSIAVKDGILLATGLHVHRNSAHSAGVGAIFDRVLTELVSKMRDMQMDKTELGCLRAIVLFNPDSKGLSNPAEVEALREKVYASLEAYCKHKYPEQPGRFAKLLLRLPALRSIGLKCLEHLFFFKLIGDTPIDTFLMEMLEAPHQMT

With `CCCCCCCCOC(=O)c1cc(O)c(O)c(O)c1`, the Potency result in [1] is “inactive”. In assay [2], the max response was -18.9%.
Take `O=C(O)c1cc(O)c2c(c1)[C@H]([C@H]1c3cc(C(=O)O)cc(O)c3C(=O)c3c(O[C@@H]4OC(CO)C(O)C(O)C4O)cccc31)c1cccc(O[C@@H]3OC(CO)C(O)C(O)C3O)c1C2=O` (some centres not stated): the Potency entry in the assay with AS120, in the assay on ATS189, in the assay with ATS95, with CP238, in the assay on CP247 and in the assay on CP262 was “inactive” each time. Besides, the Potency result in the assay on CP265, in the assay with CP286, with CP335, in the assay with HB3, in the assay on PAD and with PC49 was “inactive” in each case. Also, the Potency result with TAB113 and with W2 was “inactive” throughout. In addition, the Potency with DIV30 and in the assay on GB4 was 15.1 µM (active) throughout.
In the case of `OCC1=C[C@@H](O)[C@@H]2C=CO[C@@H](OC3O[C@H](CO)[C@@H](O)[C@H](O)[C@H]3O)[C@H]12` (some centres not stated), the Potency result in [3] and in [4] was “inactive” each time.
As for `CCCCCCCCCC=O`, the Potency entry in assay [3] and in [4] was “inactive” each time.

Values taken from PubChem BioAssay (NCATS).
